Compound activity: PubChem BioAssay, National Center for Advancing Translational Sciences (NCATS)
ALOX12 inh: Primary qHTS assay for inhibitors of human arachidonate 12S-lipoxygenase (ALOX12): Round 2. Polyunsaturated fatty acid lipoxygenase ALOX12 (Homo sapiens), P18054. purified 12hLO, xylenol orange hydroperoxide absorbance. Potency, µM (highest dose often 108 µM), for inactives: at the highest dose activity change, negative = inhibition, hits mostly inhibitors. 1.1% of 580,000 active. AID 1671190, 2021; further: on the % scale 0 is the no-effect control and ±100 the full control effect
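Purified human 12hLO at 150 nM in 25 mM Hepes, 0.01% Triton X-100, pH 7.0, preincubated 15 min at room temperature with compound. Reaction started with 40 uM arachidonic acid, 30 min at room temperature. Hydroperoxide measured by Fe-xylenol orange, 573/405 nm absorbance ratio.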
TDP1 inh: qHTS Assay for Inhibitors of Tyrosyl-DNA Phosphodiesterase (TDP1); Tyrosyl-DNA phosphodiesterase 1 (Homo sapiens), Q9NUW8; 0.28% of 350,000 active; recombinant TDP1, AlphaScreen DNA substrate cleavage; AID 485290, 2010; Potency, µM (doses to about 130 µM), for the others: top-dose activity change, negative = inhibition, actives largely listed as inhibitors; further: on the % scale 0 is the no-effect control and ±100 the full control effect; nearly all actives have a fitted effect of over 40% in size
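Recombinant E. coli-expressed Tdp1 (1 nM) preincubated with compound 15 min at RT, then 5'-biotin/3'-phosphotyrosine-FITC DNA substrate (15 nM) added for 5 min. AlphaScreen beads (10 ug/ml) added, 10 min RT; tyrosine-FITC cleavage read as signal loss.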
Rango complex inh: qHTS Assay for Inhibitors of Rango (Ran-regulated importin-beta cargo) - Importin beta complex formation. Importin subunit beta-1 (Homo sapiens), Q14974. Rango CFP/YFP FRET sensor + importin beta, 45 min. Potency, µM (highest dose often 92.2 µM), for inactives: at the highest dose inhibition of complex formation. 0.031% of 340,000 active. AID 540263, 2011; calls by dose curve;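 further: 0% = DMSO wells and 100% = buffer wells lacking importin beta; nearly all actives have a fitted effect of over 15% in size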
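Inhibition scored from the CFP 486 nm/YFP 530 nm FRET ratio 45 min after adding 0.125 microM importin beta to 50 nM Rango biosensor preincubated 5 min with compound (room temperature, PBS with DTT, Tween-20, BSA). No-importin wells as positive control.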
Rango release inh: qHTS Assay for Inhibitors of RanGTP induced Rango (Ran-regulated importin-beta cargo) - Importin beta complex dissociation; Snurportin-1 (Homo sapiens) + GTP-binding nuclear protein Ran (Homo sapiens) + Importin …; Biochemical FRET Rango-importin beta, RanGTP-induced dissociation; Potency, µM (titrated, usually from 46.1 µM), for the others: at the highest dose activity change, negative = inhibition; 0.071% of 340,000 active; AID 540253, 2011; calls by dose curve; further: % of control where 0% means no effect; nearly all actives have a fitted effect of over 45% in size
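Two FRET readings bracket the reaction: one 5 min after compound meets Rango–importin beta, another 45 min after RanGTP-RCC1 (0.6 uM Ran, 0.2 uM RCC1, 2 mM GTP) is added. Only the second defines inhibition.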
ClpP mod: qHTS Assay for Activators of ClpP; ATP-dependent Clp protease proteolytic subunit (Bacillus subtilis (strain 168)), P80244; purified B. subtilis ClpP, FRET peptide cleavage, 20 min; Potency, µM (highest dose often 57.5 µM), for the others: at the top dose activity change, negative = active; 1.9% of 340,000 active; active means well fitted falling curve with a large enough effect; inconclusive means small, poorly fitted or top-dose-only effect; inactive means no such curve, though single readings can be large or run the other way; further: the source files actives as falling curves though it sought activators and does not explain the sign; nearly all actives have a fitted effect of over 65% in size
Target sequence (P80244 whole entry, looked up): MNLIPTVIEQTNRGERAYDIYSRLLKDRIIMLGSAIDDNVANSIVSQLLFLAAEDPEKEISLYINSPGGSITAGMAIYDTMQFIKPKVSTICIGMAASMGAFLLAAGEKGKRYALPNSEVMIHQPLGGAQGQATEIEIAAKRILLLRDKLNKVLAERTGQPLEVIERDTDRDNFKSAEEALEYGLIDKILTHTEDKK
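Purified B. subtilis ClpP, 10 microg/mL final in Tris/HCl pH8 with KCl, BSA, glycerol and Tween-20, cleaved an Abz/nitrotyrosine-quenched decapeptide. Fluorescence (ex 320, em 430) was read at 0 and 20 min at room temperature. Delta was normalized to 5.8 microM ADEP and DMSO/no-enzyme controls.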
PTAP TSG101 blk: qHTS Assay for Iinhibitors of HIV-1 Budding by Blocking the Interaction of PTAP/TSG101 | 340,000 tested, under 10 active | Fluorescence polarization, FITC-PTAP peptide / Tsg101 binding | Tumor susceptibility gene 101 protein (Homo sapiens), Q99816 | Potency, µM (series often up to 115 µM), inactives show at the top dose activity change, negative = inhibition, usual class: inhibitors; active means well fitted inhibition curve with a large enough effect in the main read-out, with a control signal flat, not every such curve was filed as active; inconclusive means small, poorly fitted or top-dose-only effect, or effect the other way, or a change in a side signal; inactive means no such curve, though single readings can be large or run the other way; further: % of control where 0% means no effect
Target sequence (Q99816 whole entry, looked up): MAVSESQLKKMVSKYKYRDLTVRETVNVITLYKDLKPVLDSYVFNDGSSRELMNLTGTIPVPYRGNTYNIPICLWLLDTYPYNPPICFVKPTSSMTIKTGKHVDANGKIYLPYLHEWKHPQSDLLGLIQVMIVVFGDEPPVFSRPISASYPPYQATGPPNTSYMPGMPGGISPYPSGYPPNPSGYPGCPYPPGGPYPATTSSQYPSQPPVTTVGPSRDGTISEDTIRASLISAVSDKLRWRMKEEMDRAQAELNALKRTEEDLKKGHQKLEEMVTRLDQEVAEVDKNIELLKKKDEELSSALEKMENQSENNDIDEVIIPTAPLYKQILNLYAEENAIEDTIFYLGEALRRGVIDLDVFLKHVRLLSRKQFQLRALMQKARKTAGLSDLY
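Tsg101 binding domain (10 uM final) was mixed with compound and a FITC-labeled PTAP peptide (50 nM final) in HEPES pH 7.5 buffer with NaCl, Tween 20, EDTA and TCEP; fluorescence polarization was read after 20 min at r.t.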
ClpP validation: qHTS Assay for Activators of ClpP: Hit Validation of Inhibitors; shares compounds with ClpP mod; purified B. subtilis ClpP, FRET-FV substrate cleavage, 20 min; Potency, µM (highest dose often 57.5 µM), without a hit: at the highest dose activity change, negative = inhibition, actives largely listed as inhibitors; 40% of 470 active; AID 743245, 2014; further: on the % scale 0 is the no-effect control and ±100 the full control effect; nearly all actives have a fitted effect of over 70% in size
Numbers without * were called inactive; [ ] = another dose, or the depositor's remark. Hits are enriched below; roughly 2.4% of the tested compounds scored in any of these assays. Unless noted, the call rests on the fitted dose curve; in most records, active means well fitted curve in the direction sought with a large enough effect; inconclusive means small, poorly fitted or top-dose-only effect, or another doubt; inactive means no such curve, though single readings can be large; an effect the other way counts as inactive or inconclusive. Potency means the concentration at half of the fitted maximal effect.

For Cc1ccc(-c2nnc(-c3ccc(NC(=O)Cc4cccs4)cc3)o2)cc1 the results were ALOX12 inh inconclusive, TDP1 inh -4%, Rango complex inh 5%, Rango release inh 2%, ClpP mod 3.5µM*, PTAP TSG101 blk 0% and ClpP validation inconclusive.
For CCCc1cc(=O)oc2cc(C)cc(OCc3nn[nH]n3)c12 the results were ALOX12 inh -18%, TDP1 inh 0%, Rango complex inh -1%, Rango release inh -9%, ClpP mod 8.9µM*, PTAP TSG101 blk 6% and ClpP validation 34µM*.
Screening O=[N+]([O-])c1ccc(O)c(C=Nc2ccc3c(c2)OCO3)c1 returned ALOX12 inh -11%, TDP1 inh 0%, Rango complex inh -2%, Rango release inh -20% and PTAP TSG101 blk 7%.
`COCCn1c(CCc2ccccc2)n[nH]c1=S` gave ALOX12 inh -18%, TDP1 inh -1%, Rango complex inh 5%, Rango release inh -12%, ClpP mod -3% and PTAP TSG101 blk -4%.
`Clc1ccc(N2N=C(c3cccs3)CC2c2ccco2)cc1` (configuration not stated) gave ALOX12 inh -1%, Rango complex inh inconclusive, Rango release inh inconclusive, ClpP mod 3.5µM*, PTAP TSG101 blk -2% and ClpP validation 27µM*.
For CCN(CC)C(=O)N1CCC2(CC1)CC(N1CCN(c3ccccc3)CC1)CCO2 (configuration not stated) the results were ALOX12 inh 1%.
For COC(=O)CCNC(=O)C1CCN(c2ncnc3sc4c(c23)CCC4)CC1 the results were ALOX12 inh 32%.
Cc1cc(=O)oc2cc(OCc3cc4c(cc3Cl)OCO4)ccc12 was read as ALOX12 inh -23%, TDP1 inh 4%, Rango complex inh 2%, Rango release inh 7%, ClpP mod 109%, PTAP TSG101 blk -13% and ClpP validation inconclusive.
`CCc1cccc(Nc2nn3c(=O)c4ccccc4nc3s2)c1` gave ClpP validation -12%.
For COCC1CN(C2CCC2)CC12CCN(C(=O)Cc1ccc(OC)cc1)CC2 (configuration not stated) the results were ALOX12 inh 27%.
O=C(c1ccco1)N1CCC2(CC1)CN(Cc1ccccc1)CC2CO (configuration not stated) was read as ALOX12 inh 50%.
Screening Cc1n[nH]c(C)c1NC(=O)CN1CCN(S(=O)(=O)c2ccc(C(F)(F)F)cc2)CC1 returned ALOX12 inh -69%, Rango complex inh 1%, Rango release inh -1%, ClpP mod -1% and PTAP TSG101 blk -4%.
`O=C(NCc1ccccc1)C(c1ccc(-c2ccccc2)cc1)n1c(=O)c(-c2cc3ccccc3[nH]2)nc2ccccc21` (configuration not stated) gave ALOX12 inh -9%, ClpP mod 36% and ClpP validation 10%.
Screening CCOc1ccc(CNC(=O)c2cc3oc4ccccc4c3n2C)cc1 returned ALOX12 inh -25%, TDP1 inh 0%, Rango complex inh 1%, Rango release inh 8%, ClpP mod 6.3µM*, PTAP TSG101 blk -11% and ClpP validation -20%.
For COCCn1cc(C(=S)N2CCCCC2)c2ccccc21 the results were ALOX12 inh 492%, TDP1 inh -5%, Rango complex inh 0%, Rango release inh -4% and PTAP TSG101 blk 0%.
`CNC(=O)c1ccc(-c2ccccc2)s1` gave ALOX12 inh -18%, TDP1 inh 0%, Rango complex inh -3%, Rango release inh -3%, ClpP mod 3.5µM*, PTAP TSG101 blk -3% and ClpP validation 27µM*.
`COc1ccc(/C(O)=C2\C(=O)C(=O)N(c3cc(C)on3)C2c2ccc(OC)c(OC)c2)cc1OC` (configuration not stated) gave ALOX12 inh inconclusive, TDP1 inh -5%, Rango complex inh 3%, Rango release inh -9%, ClpP mod 1% and PTAP TSG101 blk -3%.
For Cc1ccc(-c2cn3c(n2)sc2cc(C(=O)NCc4cccs4)ccc23)cc1 the results were ALOX12 inh -16%, TDP1 inh 1%, ClpP mod 7.1µM* and ClpP validation 27µM*.
For COCCCNC(=O)c1c(N)n(-c2cccc(S(N)(=O)=O)c2)c2nc3ccccc3nc12 the results were ALOX12 inh 0%, TDP1 inh -1%, Rango complex inh inconclusive, Rango release inh inconclusive, ClpP mod 8.9µM*, PTAP TSG101 blk 46% and ClpP validation inconclusive.
Fc1ccc(CNc2cnccn2)cc1 was read as ALOX12 inh 24%, TDP1 inh 1%, Rango complex inh -4%, Rango release inh -14%, ClpP mod 3.2µM*, PTAP TSG101 blk -4% and ClpP validation 22µM*.
Screening O=C1Nc2ccccc2CC12CCN(Cc1cccs1)C2 (configuration not stated) returned ALOX12 inh 3%[176 µM].
For CCC(=O)Nc1ccc(-c2nnc(-c3ccccc3)o2)cc1 the results were ALOX12 inh -2%, TDP1 inh 5%, Rango complex inh 5%, Rango release inh -1%, ClpP mod 2.8µM*, PTAP TSG101 blk -6% and ClpP validation 7.7µM*.
Cc1nn(C(C)(C)C)c(OC(=O)c2ccc3c(c2)OCO3)c1S(=O)(=O)c1ccccc1 was read as ALOX12 inh 0%, TDP1 inh 4%, Rango complex inh 0%, Rango release inh 10%, ClpP mod inconclusive and PTAP TSG101 blk 3%.
